Measured values taken from the supplement of paper PMC4466140.

Biological target: CaNbp2
Assay: SPOT peptide array binding signal intensity (averaged, normalized) (arbitrary units (background-subtracted, floor 0; scale differs between SH3 domains)); higher = stronger binding of the SH3 domain to the peptide
Outline: (§1)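 Four yeast species supplied the SH3 domains, which were expressed as GST fusions in E. coli BL21(DE3) and purified on glutathione Sepharose. Incubation with cellulose membranes carrying synthetic 15-mer peptides, cysteines exchanged for serines, ran overnight at 4°C at 10 μg/ml in TBS-based blocking buffer. Binding signal is reported as normalized, background-subtracted spot intensity averaged over replicates, in arbitrary units not shared between domains.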

Row | Binder | SPOT peptide array binding signal intensity
1 | NPTKSPPPPPSPSTM | 45

Biological target: CaRvs167
Assay: as above
Outline: as §1

Row | Binder | SPOT peptide array binding signal intensity
2 | NPTKSPPPPPSPSTM | 0.667

Biological target: CaRvs167-3
Assay: as above
Outline: as §1

Row | Binder | SPOT peptide array binding signal intensity
3 | NPTKSPPPPPSPSTM | 1

Biological target: CaSho1
Assay: as above
Outline: as §1

Row | Binder | SPOT peptide array binding signal intensity
4 | NPTKSPPPPPSPSTM | 10.5

Biological target: CaSla1-D1-D2
Assay: as above
Outline: as §1

Row | Binder | SPOT peptide array binding signal intensity
5 | NPTKSPPPPPSPSTM | 49

Biological target: CaSla1-D3
Assay: as above
Outline: as §1

Row | Binder | SPOT peptide array binding signal intensity
6 | NPTKSPPPPPSPSTM | 30

Biological target: ScAbp1
Assay: as above
Outline: as §1

Row | Binder | SPOT peptide array binding signal intensity
7 | NPTKSPPPPPSPSTM | ≤ 0

Biological target: ScBbc1
Assay: as above
Outline: as §1

Row | Binder | SPOT peptide array binding signal intensity
8 | NPTKSPPPPPSPSTM | ≤ 0

Biological target: ScBem1-D1
Assay: as above
Outline: as §1

Row | Binder | SPOT peptide array binding signal intensity
9 | NPTKSPPPPPSPSTM | ≤ 0

Biological target: ScBzz1-D1
Assay: as above
Outline: as §1

Row | Binder | SPOT peptide array binding signal intensity
10 | NPTKSPPPPPSPSTM | 274

Biological target: ScBzz1-D2
Assay: as above
Outline: as §1

Row | Binder | SPOT peptide array binding signal intensity
11 | NPTKSPPPPPSPSTM | 22

Biological target: ScCyk3
Assay: as above
Outline: as §1

Row | Binder | SPOT peptide array binding signal intensity
12 | NPTKSPPPPPSPSTM | ≤ 0

Biological target: ScFus1
Assay: as above
Outline: as §1

Row | Binder | SPOT peptide array binding signal intensity
13 | NPTKSPPPPPSPSTM | ≤ 0

Biological target: ScHof1
Assay: as above
Outline: as §1

Row | Binder | SPOT peptide array binding signal intensity
14 | NPTKSPPPPPSPSTM | 1

Biological target: ScHse1
Assay: as above
Outline: as §1

Row | Binder | SPOT peptide array binding signal intensity
15 | NPTKSPPPPPSPSTM | 21.5

Biological target: ScLsb1
Assay: as above
Outline: as §1

Row | Binder | SPOT peptide array binding signal intensity
16 | NPTKSPPPPPSPSTM | ≤ 0

Biological target: ScLsb2
Assay: as above
Outline: as §1

Row | Binder | SPOT peptide array binding signal intensity
17 | NPTKSPPPPPSPSTM | ≤ 0

Biological target: ScLsb3
Assay: as above
Outline: as §1

Row | Binder | SPOT peptide array binding signal intensity
18 | NPTKSPPPPPSPSTM | ≤ 0

Biological target: ScLsb4
Assay: as above
Outline: as §1

Row | Binder | SPOT peptide array binding signal intensity
19 | NPTKSPPPPPSPSTM | ≤ 0

Biological target: ScMyo3
Assay: as above
Outline: as §1

Row | Binder | SPOT peptide array binding signal intensity
20 | NPTKSPPPPPSPSTM | 771

Biological target: ScMyo5
Assay: as above
Outline: as §1

Row | Binder | SPOT peptide array binding signal intensity
21 | NPTKSPPPPPSPSTM | 343

Biological target: ScNbp2
Assay: as above
Outline: as §1

Row | Binder | SPOT peptide array binding signal intensity
22 | NPTKSPPPPPSPSTM | 47.5

Biological target: ScPex13
Assay: as above
Outline: as §1

Row | Binder | SPOT peptide array binding signal intensity
23 | NPTKSPPPPPSPSTM | 80

Biological target: ScRvs167
Assay: as above
Outline: as §1

Row | Binder | SPOT peptide array binding signal intensity
24 | NPTKSPPPPPSPSTM | ≤ 0

Biological target: ScSho1
Assay: as above
Outline: as §1

Row | Binder | SPOT peptide array binding signal intensity
25 | NPTKSPPPPPSPSTM | 18

Biological target: ScSla1-D1-D2
Assay: as above
Outline: as §1

Row | Binder | SPOT peptide array binding signal intensity
26 | NPTKSPPPPPSPSTM | ≤ 0

Biological target: ScSla1-D3
Assay: as above
Outline: as §1

Row | Binder | SPOT peptide array binding signal intensity
27 | NPTKSPPPPPSPSTM | 11.5

Biological target: SpAbp1-D1
Assay: as above
Outline: as §1

Row | Binder | SPOT peptide array binding signal intensity
28 | NPTKSPPPPPSPSTM | ≤ 0

Biological target: SpBbc1
Assay: as above
Outline: as §1

Row | Binder | SPOT peptide array binding signal intensity
29 | NPTKSPPPPPSPSTM | ≤ 0

Biological target: SpBzz1-D1
Assay: as above
Outline: as §1

Row | Binder | SPOT peptide array binding signal intensity
30 | NPTKSPPPPPSPSTM | 548

Biological target: SpBzz1-D2
Assay: as above
Outline: as §1

Row | Binder | SPOT peptide array binding signal intensity
31 | NPTKSPPPPPSPSTM | 7.25

Biological target: SpCyk3
Assay: as above
Outline: as §1

Row | Binder | SPOT peptide array binding signal intensity
32 | NPTKSPPPPPSPSTM | 4

Biological target: SpHof1
Assay: as above
Outline: as §1

Row | Binder | SPOT peptide array binding signal intensity
33 | NPTKSPPPPPSPSTM | 1.25

Biological target: SpHof1-2
Assay: as above
Outline: as §1

Row | Binder | SPOT peptide array binding signal intensity
34 | NPTKSPPPPPSPSTM | 4

Biological target: SpHof1-3
Assay: as above
Outline: as §1

Row | Binder | SPOT peptide array binding signal intensity
35 | NPTKSPPPPPSPSTM | 0.5

Biological target: SpHse1
Assay: as above
Outline: as §1

Row | Binder | SPOT peptide array binding signal intensity
36 | NPTKSPPPPPSPSTM | 94

Biological target: SpLsb1
Assay: as above
Outline: as §1

Row | Binder | SPOT peptide array binding signal intensity
37 | NPTKSPPPPPSPSTM | 1

Biological target: SpLsb4
Assay: as above
Outline: as §1

Row | Binder | SPOT peptide array binding signal intensity
38 | NPTKSPPPPPSPSTM | ≤ 0

Biological target: SpMyo1
Assay: as above
Outline: as §1

Row | Binder | SPOT peptide array binding signal intensity
39 | NPTKSPPPPPSPSTM | 468

Biological target: SpNbp2
Assay: as above
Outline: as §1

Row | Binder | SPOT peptide array binding signal intensity
40 | NPTKSPPPPPSPSTM | ≤ 0

Biological target: SpPex13
Assay: as above
Outline: as §1

Row | Binder | SPOT peptide array binding signal intensity
41 | NPTKSPPPPPSPSTM | ≤ 0

Biological target: SpRvs167
Assay: as above
Outline: as §1

Row | Binder | SPOT peptide array binding signal intensity
42 | NPTKSPPPPPSPSTM | 2

Biological target: SpSla1-D1-D2
Assay: as above
Outline: as §1

Row | Binder | SPOT peptide array binding signal intensity
43 | NPTKSPPPPPSPSTM | ≤ 0

Biological target: SpSla1-D3
Assay: as above
Outline: as §1

Row | Binder | SPOT peptide array binding signal intensity
44 | NPTKSPPPPPSPSTM | ≤ 0
